{
  "source": "PubChem BioAssay AID588719",
  "about": "(Southern Research Specialized Biocontainment Screening …, 2011)",
  "note": "The campaign covered roughly 1,500 compounds. About 920 (61%) were called active. The rule behind the calls is not given here. So high a share suggests a set chosen from earlier hits. The list shows a part of the results. Results with a measured potency or affinity are listed apart.",
  "data": [
    {"assay": "Vero 76 cell cytotoxicity, dose response, cytotoxicity control for VEEV inhibitor project (AID 588719)", "settings": "Vero 76 cells viability, cytotoxicity counter-screen; series mostly up to 25 µM; viability: at the top concentration", "values": [
      {"smiles": "OCC1(CCOc2ccccc2)CCN(Cc2nc3ccc(F)cc3[nH]2)CC1", "viability": "82.4% (inactive)"},
      {"smiles": "COc1ccc(S(=O)(=O)N2CCC(C(=O)N[C@@H](C)C(=O)NCc3ccc(F)cc3)CC2)cc1", "viability": "88.8% (inactive)"},
      {"smiles": "COc1ccc(C(=O)/C=C/C(=O)N(CC(=O)NC2CCCCC2)Cc2ccccc2OC)c(O)c1", "viability": "93.6% (inactive)"},
      {"smiles": "CCCN1C(=O)c2ccccc2NC1c1ccc(OC)cc1O", "note": "(centres undefined)", "viability": "79.5% (inactive)"},
      {"smiles": "CCN1CCN(Cc2nc3ccc([N+](=O)[O-])cc3c(=O)n2-c2ccccc2F)CC1", "viability": "79.8% (inactive)"},
      {"smiles": "Cc1onc(C(=O)Nc2cccc(C(F)(F)F)c2)c1[N+](=O)[O-]", "viability": "76.4% (inactive)"},
      {"smiles": "CC1(NS(=O)(=O)c2ccc(Cl)s2)CCS(=O)(=O)C1", "note": "(centres undefined)", "viability": "92.2% (inactive)"},
      {"smiles": "C/C(=N/OCO/N=C(\\C)c1ccccc1)c1ccccc1", "viability": "85.1% (inactive)"},
      {"smiles": "O=S(=O)(Nc1nc2ccccc2nc1NCc1ccco1)c1ccc(F)cc1", "viability": "96% (inactive)"},
      {"smiles": "O=S(=O)(c1ccc(Cl)cc1)N1CCN(C(=S)Nc2ccccc2F)CC1", "viability": "87.5% (inactive)"},
      {"smiles": "CCC1CCCCN1S(=O)(=O)c1ccc(NC(=O)c2nc(S(C)(=O)=O)ncc2Cl)cc1", "note": "(centres undefined)", "viability": "95.8% (inactive)"},
      {"smiles": "C[C@@H](NC(=O)c1nc[nH]c1C(=O)N1CCN(C(=O)OC(C)(C)C)CC1)c1ccccc1", "viability": "92.1% (inactive)"},
      {"smiles": "CC(C)(C)OC(=O)[C@H](Cc1ccccc1)NC(=O)c1nc[nH]c1C(=O)N1CCN(C(=O)OC(C)(C)C)CC1", "viability": "73.2% (inactive)"},
      {"smiles": "CCn1c2ccccc2c2cc(NC(=O)c3ccc(=O)oc3)ccc21", "viability": "88.2% (inactive)"},
      {"smiles": "CN(C)CCOCCOc1ccc(Cl)cc1C(C)(C)C", "viability": "77% (inactive)"},
      {"smiles": "O=c1cc(-c2ccccc2)nc(/C=C/c2ccccc2)[nH]1", "viability": "92.5% (inactive)"},
      {"smiles": "Cc1nonc1OC(C)CNCCNc1ccc([N+](=O)[O-])cc1", "note": "(centres undefined)", "viability": "93.8% (inactive)"},
      {"smiles": "COc1ccc(-n2c(CN3CCC(C(N)=O)CC3)nc3ccc([N+](=O)[O-])cc3c2=O)c(OC)c1", "viability": "96.6% (inactive)"},
      {"smiles": "CCn1cc(C(=O)O)c(=O)c2cc(F)c(N3CCN(C(=S)NC(=O)c4ccc(F)cc4)CC3)cc21", "viability": "96.5% (inactive)"},
      {"smiles": "S=c1[nH]nc(-c2ccccn2)n1/N=C/c1ccc(-c2ccccc2Br)o1", "viability": "89.9% (inactive)"},
      {"smiles": "O=C(Nc1ccc(Cl)cc1C(=O)c1ccccn1)c1ccccc1", "viability": "85.4% (inactive)"},
      {"smiles": "O=C(O)c1cccnc1Nc1ccc(Cl)cc1", "viability": "77.5% (inactive)"},
      {"smiles": "Cc1cc(C(=O)Cn2nnc3ccccc3c2=O)c(C)n1-c1ccccc1F", "viability": "74.2% (inactive)"},
      {"smiles": "Cc1ccc(C)c(-n2cc(CNC(C)Cn3cncn3)c(-c3ccccc3)n2)c1", "note": "(centres undefined)", "viability": "89.9% (inactive)"},
      {"smiles": "O=C(N/N=C(\\CC(=O)c1cccs1)C(F)(F)F)c1ccncc1", "viability": "75% (inactive)"},
      {"smiles": "CCOC(=O)c1oc2ccc(S(=O)(=O)n3nc(-c4ccc(C)cc4)cc3N)cc2c1C", "viability": "75.5% (inactive)"},
      {"smiles": "CC(=O)Nc1ccc(S(=O)(=O)Nc2nc(C)nc3sc4c(c23)CCC4)cc1", "viability": "88.4% (inactive)"},
      {"smiles": "COc1ccccc1/C=C/C(=O)c1ccc(NC(C)=O)cc1", "viability": "84.5% (inactive)"},
      {"smiles": "CCOC(=O)c1c(CSC(=N)N)n(-c2ccccc2)c2cc(Br)c(OC(C)=O)cc12", "viability": "81.1% (inactive)"},
      {"smiles": "CC(C)=CCN1CCN(Cc2cccc3nccnc23)CC1CCO", "note": "(centres undefined)", "viability": "96.6% (inactive)"},
      {"smiles": "Cc1ccc(/C([O-])=C(/C(=S)Nc2ccc(SC(F)F)cc2)[n+]2ccccc2)cc1[N+](=O)[O-]", "viability": "80.7% (inactive)"},
      {"smiles": "Cc1ccc(/C=N/NC(=O)C[n+]2ccccc2)s1", "viability": "96% (inactive)"},
      {"smiles": "Cc1ccc(NC(=O)NCc2ccc3[nH]c(C)cc3c2)cc1", "viability": "85.9% (inactive)"},
      {"smiles": "COc1cc(/C=C/C(=O)c2c(O)ccc3c(C)cc(=O)oc23)ccc1O", "viability": "76.5% (inactive)"},
      {"smiles": "Cc1ccc(/C=C/c2onc(C)c2S(=O)(=O)N2CCC(C(=O)N3CCN(C)CC3)CC2)cc1", "viability": "72.2% (inactive)"},
      {"smiles": "O=C(NC(Cc1c[nH]c2ccccc12)C(=O)Nc1ccc(F)cc1)c1cccs1", "note": "(centres undefined)", "viability": "70.5% (inactive)"},
      {"smiles": "S=c1[nH]nc(-c2ccccc2)n1/N=C/c1ccc(-c2ccccc2Cl)o1", "viability": "73.6% (inactive)"},
      {"smiles": "Cc1ccc(NC(=O)c2ncn(CCCNCC3CCCCC3)n2)cc1C", "viability": "76.9% (inactive)"},
      {"smiles": "CCOc1ccccc1NC(=O)c1cc(S(=O)(=O)NCc2ccco2)ccc1F", "viability": "80% (inactive)"},
      {"smiles": "CN1CCc2cccc3c2[C@H]1Cc1ccc(O)c(O)c1-3", "viability": "93.6% (inactive)"},
      {"smiles": "COc1ccc2cc(-c3cc(C(=O)O)c4ccccc4n3)ccc2c1", "viability": "79.3% (inactive)"},
      {"smiles": "CCOc1ccc(NC(=O)c2c(NC(=O)CN3CCN(C)CC3)sc3c2CCC3)cc1", "viability": "71.5% (inactive)"},
      {"smiles": "CCOc1ccc(NC(=O)Cn2sc3nc(C)cc(C)c3c2=O)cc1", "viability": "82.7% (inactive)"},
      {"smiles": "CC(C)CC1c2[nH]c3ccccc3c2CCN1CCCn1cccn1", "note": "(centres undefined)", "viability": "81.5% (inactive)"},
      {"smiles": "Nc1ncnn1Cc1ccccc1", "viability": "95.4% (inactive)"},
      {"smiles": "CCOC(=O)C1=NN(C(=O)c2ccc(OC)cc2)C(O)(c2ccc(Cl)cc2)C1", "note": "(centres undefined)", "viability": "91.5% (inactive)"},
      {"smiles": "CCC(=NN=C(CC)c1ccccc1O)c1ccccc1O", "viability": "95% (inactive)"},
      {"smiles": "C#CCOc1ccc(C2C3=C(CC(C)(C)CC3=O)N(CC(=O)O)C3=C2C(=O)CC(C)(C)C3)cc1OC", "viability": "91.7% (inactive)"},
      {"smiles": "O=c1c2cccnc2[nH]c(=S)n1CCCN1CCN(c2ccccc2F)CC1", "viability": "70.8% (inactive)"}
    ]}
  ]
}
